# Laboratory results reported in PubChem BioAssay AID881 (National Center for Advancing Translational Sciences (NCATS), 2007).
# Several values for one entry are separate records, joined by “and”; a condition that tells them apart may be missing. Equal entries are not always repeated. Out of some 110,000 compounds screened, about 610 (0.55%) were called active. Where a call stands in place of a potency, no number is given. Another 3% or so got no clear call; they are omitted. The call rests on the fitted dose curve; in most records, active means well fitted inhibition curve with a large enough effect; inconclusive means small, poorly fitted or top-dose-only effect; inactive means no such curve, though single readings can be large or run the other way. The sample as a whole holds a higher share of actives than the screen did.
# Target: Polyunsaturated fatty acid lipoxygenase ALOX15B (Homo sapiens) (UniProt O15296)
# Sequence (O15296 whole entry, looked up): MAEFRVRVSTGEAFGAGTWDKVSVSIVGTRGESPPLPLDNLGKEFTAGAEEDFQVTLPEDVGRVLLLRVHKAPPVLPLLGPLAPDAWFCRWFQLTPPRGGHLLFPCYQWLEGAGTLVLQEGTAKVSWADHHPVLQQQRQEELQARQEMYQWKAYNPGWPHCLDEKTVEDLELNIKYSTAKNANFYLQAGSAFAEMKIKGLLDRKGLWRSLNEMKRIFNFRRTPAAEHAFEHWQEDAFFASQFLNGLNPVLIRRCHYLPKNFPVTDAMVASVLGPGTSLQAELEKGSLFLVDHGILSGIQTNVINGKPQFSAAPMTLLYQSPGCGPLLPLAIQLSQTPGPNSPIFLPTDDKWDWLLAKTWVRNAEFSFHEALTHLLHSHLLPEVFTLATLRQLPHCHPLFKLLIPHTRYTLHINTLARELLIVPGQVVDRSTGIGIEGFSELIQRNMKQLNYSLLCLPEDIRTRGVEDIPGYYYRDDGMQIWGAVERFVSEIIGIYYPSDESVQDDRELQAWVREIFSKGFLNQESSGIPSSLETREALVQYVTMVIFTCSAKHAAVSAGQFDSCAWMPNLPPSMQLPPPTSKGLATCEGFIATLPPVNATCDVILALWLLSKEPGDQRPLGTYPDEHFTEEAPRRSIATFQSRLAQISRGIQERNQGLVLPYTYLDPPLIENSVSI
# Experiment: qHTS Assay for Inhibitors of 15-hLO-2 (15-human lipoxygenase 2); further: nearly all actives have a fitted effect of over 60% in size
# Conditions: purified 15hLO-2, xylenol orange hydroperoxide absorbance; series mostly up to 57.1 µM
# Description: Assay Overview: NIH Molecular Libraries Screening Centers Network [MLSCN] NIH Chemical Genomics Center [NCGC] MLSCN Grant: MH081283-01A1 PI Name: Holman, T.R., University of California, Santa Cruz Human lipoxygenase 15hLO-2 is a member of the closely related lipoxygenase family of enzymes which catalyze the site-specific oxidation of arachidonic acid to various hormone precursor molecules and as such is a candidate for drug development in a variety of disease areas, such as cancer and inflammation. Inhibition of 15hLO-2 activity was screened by utilizing arachidonic acid as a substrate. The extent of hydroperoxide product formation was measured by a secondary chromogenic reaction in which xylenol orange (XO, Sigma-Aldrich, cat. number 39,818-7) reacts with the ferric ions produced from the reaction between the hydroperoxide and ferrous ions. The Fe(III)-XO complex is characterized with red-shifted absorbance at 560 nm. A purified preparation of human 15hLO-2 was supplied by Professor Ted Holman, University of California, Santa Cruz.
# Assay Protocol: Buffer: 25 mM Hepes pH 7.5, 0.01% Triton X-100. Reagents/Controls: Buffer in columns 3 and 4 as negative control (no enzyme). Substrate solution: 45 uM arachidonic acid (Sigma-Aldrich, St. Louis, MO) final concentration dispensed throughout the plate. Enzyme: 50 nM 15hLO-2 final concentration in columns 1, 2, 5-48. Column 1 is neutral (100% activity). Column 2 contained pin-transferred titration of NDGA (nordihidroguaiaretic acid, Sigma-Aldrich, N 5023, top concentration 10 mM in DMSO, then 1:2 dilution in duplicate). (Dilution factor: 23 nL into 4 uL.) Chromogenic detection reagent (divalent iron/xylenol orange, Fe-XO): 200 uM xylenol orange plus 300 uM ferrous ammonium sulfate prepared freshly in 50 mM sulfuric acid. Assay Steps: Three uL of enzyme were dispensed to 1536-well Greiner black clear bottom plates. Compounds and controls (23 nL) were transferred via Kalypsys PinTool. The plates were incubated for 15 min at room temperature, and then 1 uL of substrate solution was added to start the reaction. After room temperature incubation for 90 minutes, 4 uL of Fe-XO solution was added to each well followed by a short spin (1000 rpm, 15 sec) and the plates were then incubated for 30 min. The absorbance at 405 and 573 nm were measured using ViewLux (Perkin-Elmer) High-throughput CCD imager and absorbance protocol settings. The 573-to-405 absorbance ratio was used to compute reaction progress.
# Potency means the concentration at half of the fitted maximal effect.
SMILES,"activity change, negative = inhibition",Potency
O=C(CN1C(=O)C2C3C=CC(C3)C2C1=O)Nc1nc(-c2ccccn2)cs1 (stereo unspecified),inactive,–
CC(C)C(=O)OCC(=O)Nc1ccc2c(c1)CCC2,inactive,–
Clc1ccc(-n2nnnc2CN2CCCCC2)cc1Cl,0.993% [at 11.4 µM] (inactive),–
C=C(C)CSc1nnc(-c2ccc(C)cc2)n1N,inactive,–
C=CC(=O)c1ccc2ccccc2c1,–,2 µM (active)
NS(=O)(=O)c1ccc(CCNC(=O)Nc2ccc(Cl)cc2)cc1,inactive,–
CC[C@@H]1Cc2cc(O)ccc2C2=C1c1ccc(O)cc1C[C@H]2CC,–,7.94 µM (active) and 3.55 µM (active)
CC1CCN(c2ccc(S(=O)(=O)Nc3cc(C(=O)O)cc(C(=O)O)c3)cc2[N+](=O)[O-])CC1,inactive,–
CCCCNCc1ccc(SC)cc1,inactive,–
O=C1CCC[C@@H]2CC(N3CCCCC3)C[C@@H]3CCN1[C@H]23 (stereo partly specified),-0.97% [at 0.0915 µM] (inactive),–
NNc1nnc(NN)c2ccccc12,35% [at 0.0915 µM] (inactive),–
COc1ccc(-c2c(C)cc3oc(=O)cc(-c4ccccc4)c3c2C)cc1F,-14% [at 0.0915 µM] (inactive),–
CCCSc1nsc(N)n1,inactive,–
CCOc1c2ccc(C(=O)NCc3ccc(OC(F)(F)F)cc3)cc2nn1C,inactive,–
O=C(c1ccccc1)N1CCN(c2ccc([N+](=O)[O-])c(NCc3ccco3)c2)CC1,inactive,–
COc1ccc(C(=O)Nc2ccc(S(=O)(=O)NC(C)C)cc2)cc1,inactive,–
CCN1C(=O)/C(=C\N2CCN(c3ccccc3)CC2)SC1=S,inactive,–
Cc1ccc(/C=N/NC(=O)Cn2nc(C)c(Br)c2C)o1,inactive,–
CSCc1cc(N(C)C)nc(SCc2ccc(Cl)cc2Cl)n1,inactive,–
CC(=O)c1ccc2c(ccc3ccccc32)c1,inactive,–
C=CCC1CCC(=O)N2CCCC12 (stereo unspecified),-5.32% [at 0.0915 µM] (inactive),–

SMILES,"activity change, negative = inhibition",Potency
Brc1ccc(C2=NCCC(c3ccccc3)O2)cc1 (stereo unspecified),18.5% [at 0.0915 µM] (inactive),–
N#C/C(=C\c1ccccc1)c1n[nH]c(Cn2cncn2)n1,inactive,–
COc1ccc(Oc2c(Cl)cnn(-c3ccccc3)c2=O)cc1,inactive,–
CCCCN(CC)CCNC(=O)c1[nH]c(C)c(C(C)=O)c1C,inactive,–
O=C(CCc1ccc(S(=O)(=O)N2CCOCC2)cc1)Nc1ccc2ccccc2c1,inactive,–
Cc1ccc2nc(CC(=O)c3ccc4ccccc4c3)c(=O)[nH]c2c1,-6.79% [at 11.4 µM] (inactive),–
C=CCNC(=S)N/N=C/c1ccc(OCc2ccccc2)cc1,inactive,–
COc1cc(/C=N/O)cc(Br)c1OS(=O)(=O)c1ccc(C)cc1,inactive,–
C/C=C1\C2C=C(C)CC1(N)c1ccc(=O)[nH]c1C2 (stereo unspecified),-9.9% [at 0.0915 µM] (inactive),–
O=C(Nc1cc(C(F)(F)F)ccc1Cl)c1cc2nc3c(c(C(F)(F)F)n2n1)CCCC3,inactive,–
CCCNC(=S)NC1CC2CCCC(C1)N2CC(C)C (stereo unspecified),inactive,–
O=C(Nc1nnc(C2CC2)s1)c1ccccn1,inactive,–
CCOCCCNC(=O)C(NC(=O)c1ccc(=O)[nH]c1)c1ccc(C)cc1 (stereo unspecified),inactive,–
COc1ccc(N2CCN(C(=O)CNC(=O)c3ccc(C(C)(C)C)cc3)CC2)cc1,inactive,–
O=C(COc1ccc(Br)cc1F)NC1CCN(Cc2ccccc2)CC1,inactive,–
COc1ccc(-c2c(C)cc3oc(=O)cc(-c4ccccc4)c3c2C)cc1OC,-3.53% [at 0.0915 µM] (inactive),–
COc1ccc(C(=O)CN(C(=O)c2ccc(Cl)cc2)N2C(=O)c3ccccc3C2=O)cc1,inactive,–
Cc1nnc(SCC(=O)NC(=O)NC2CCCC2)n1N,inactive,–
COc1cccc(-c2cc(=O)c3cc(NC(=O)c4ccc(C)cc4)ccc3[nH]2)c1,-28.3% [at 0.0915 µM] (inactive),–
NC(=O)c1nsc(C(=O)N(CC(=O)NCc2ccc(F)cc2)Cc2ccco2)c1N,inactive,–
CCN(CC)C(=O)CSc1nnc(-c2cccc(OC)c2)o1,inactive,–

SMILES,"activity change, negative = inhibition",Potency
CC1=C(/C=C/C(C)=C/C=C/C(C)=C/C=C/C=C(C)/C=C/C=C(C)/C=C/C(=O)[C@]2(C)C[C@@H](O)CC2(C)C)C(C)(C)C[C@H](O)C1,24.6% [at 0.0915 µM] (inactive),–
O=C(O)CSCc1ccc(C(=O)O)o1,inactive,–
Cc1ccnc(N2CCC(C(=O)NC3CCCCCC3)CC2)n1,inactive,–
N#Cc1ccc(Oc2cc(C(F)(F)F)nc(-c3ccccn3)n2)cc1,inactive,–
Cc1ccc(CC2(O)CCN(CCOc3ccc(O)cc3)CC2)cc1,15.1% [at 0.0915 µM] (inactive),–
CCOC(=O)c1c(NC(=O)CCl)sc(C(=O)N(CC)CC)c1C,inactive,–
CCc1c(C)[nH]c(=S)c(C#N)c1C,–,31.6 µM (active)
CS(=O)(=O)N(CC(=O)Nc1ccc(F)cc1F)c1cccc([N+](=O)[O-])c1,inactive,–
COC(=O)c1ccccc1NC(=O)CN(Cc1ccc(Cl)cc1)S(C)(=O)=O,inactive,–
Oc1c(Cl)cc(Cl)c(Cl)c1Cc1c(O)c(Cl)cc(Cl)c1Cl,–,10 µM (active)
O=S(=O)(c1ccc(Br)cc1)c1nc(-c2ccccc2)oc1NCc1cccnc1,inactive,–
Cc1nc2ccccc2c(=O)n1CCCn1ccnc1,9.49% [at 11.4 µM] (inactive),–
CCCCCCCCCCCCCCCCO,14.3% [at 0.0915 µM] (inactive),–
C=CC1(C)CC(=O)C2(O)C(C)(O1)C(OC(C)=O)C(O)C1C(C)(C)CCC(O)C12C (stereo unspecified),1.16% [at 0.0915 µM] (inactive),–
Cc1ccc(-c2cccc([C@H]3[C@@H]4C=CC[C@@H](C)[C@@H]4C(=O)N3Cc3ccccc3)c2)cc1,17.8% [at 0.0915 µM] (inactive),–
CCOC(=O)C1C/C(=C\C(C)=O)c2cccc(C(F)(F)F)c2O1 (stereo unspecified),4.83% [at 0.0915 µM] (inactive),–
C=CCN(N=Nc1cccc([N+](=O)[O-])c1)c1cccc([N+](=O)[O-])c1,inactive,–
Cc1ccc(-n2c(SCC(=O)NCc3ccc4c(c3)OCO4)nnc2-c2cccnc2)c(C)c1,inactive,–
Cn1c(SCC(=O)NC2CCCCC2)nnc1-c1cc2ccccc2o1,inactive,–
